Mtb BioA inh = BioA (M. tuberculosis) enzyme inhibition. hit rate 0.096% among 360,000. purified M. tuberculosis BioA enzyme, plate reader. inhibition, % at 9.99 µM; in the data active = inhibition above about 40%; inconclusive = no clear call, values can overlap the other calls
FadD28 binding = blocks FadD28 binding to the bisubstrate probe | fluorescence polarization | inhibition, % at 12.5 µM | hit rate 0.22% among 360,000; in the data active = inhibition above about 8.5%, passing the limit was not always enough; inconclusive = no clear call, values can overlap the other calls
PrP UTR inh = suppresses PrP 5' UTR mRNA reporter expression | cell-based PrP 5' UTR mRNA reporter, plate reader | inhibition, % (concentration not given with the values) | hit rate 0.35% among 340,000; in the data active = inhibition above about 52%; also: 0 = median of the neutral control wells
TcdB GH inh = TcdB glycohydrolase inhibition; P18177; TcdB glycohydrolase enzymatic assay, plate reader; hit rate 0.24% among 350,000; inhibition, % at 9.99 µM; in the data active = inhibition above about 10%
PriA SSB inh = inhibitors of Klebsiella pneumoniae PriA binding to SSB C-terminal tail. AlphaScreen SSBct-PriA binding, biotinylated peptide. inhibition, % at 33 µM. hit rate 0.6% among 430,000. AID 1272365; in the data active = inhibition mostly above about 37%, no sharp cut-off; inactive = mostly below about 20%;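 also: plate controls were negative control peptide for no effect and reference peptide for full effect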
Mtb hypoxia rep = reduces hypoxia-regulated biosensor signal in M. tuberculosis; M. tuberculosis hypoxia-regulated fluorescent reporter, fluorescence; fluorescence inhibition, % (no concentration beside the values); hit rate 0.1% among 300,000; in the data active = fluorescence inhibition mostly above about 23%, no sharp cut-off; inactive = mostly below about 17%
The depositor's hits bear a star; ? = inconclusive; / = no result shown; ! = not confirmed by another sample. Shown are actives, neighbours in structure and some others; about 1% of the full set was active somewhere.

SMILES	Mtb BioA inh	FadD28 binding	PrP UTR inh	TcdB GH inh	PriA SSB inh	Mtb hypoxia rep
COc1ccccc1NC(=O)CSc1nncn1N	-1	0	-4	1	-3	11
O=C(O)CCC(=O)Nc1ccc(C(=O)OCC(=O)c2ccc(Cl)cc2)cc1	-1	15*	-19	1	-25	6
Cc1cc(NC(=O)C(=O)NCCc2ccc3c(c2)CCCN3C)c2ccccc2n1	/	/	/	/	42*	/
COc1cccc(NC2=Nc3cccc4cccc2c34)c1	0	-5	-17	2	41*	-3
O=C(Cn1c(=O)oc2ccccc21)NCCn1ccnc1-c1ncccn1	/	/	/	/	99*	/
O=C(O)c1cccc(-n2cccc2/C=C/[N+](=O)[O-])c1	/	13*	-5	0	-9	0
CCOc1ccccc1NC(=O)c1ccc2c(c1)C(=O)N(CC)C2=O	0	1	-10	-1	100*	-2
CC(C)n1nnc(-c2ccc(C(=O)Nc3nc(-c4ccccn4)cs3)cc2)n1	/	/	/	/	74*	/
CSc1ccccc1-c1cnc(NC(C)=O)cn1	0	1	/	1	/	/
Cc1ccc(S(=O)(=O)N2CC(CO)=CCC2c2ccccc2)cc1 (stereo unspecified)	/	/	/	26*	/	/
O=C(Nc1cccc2c1C(=O)c1ccccc1C2=O)c1ccc([N+](=O)[O-])cc1	/	/	/	/	2	/
COc1ccc(S(=O)(=O)N2CCN(C(=O)C3CC(=O)N(c4ccccc4F)C3)CC2)cc1OC (stereo unspecified)	1	-1	-9	1	1	31*
Cc1cc2c(SCC(=O)Nc3cccc(O)c3)ncnc2s1	1	19*	-7	-1	-6	/
COc1ccc(OCc2nc(C#N)c(N3CCCCCC3)o2)cc1	/	/	/	/	102*	/
CC(C)(C)OC(=O)C[C@@H]1C/C=C\C[C@H](CC(=O)NCCO)C(=O)N[C@@H](c2ccccc2)COC1=O	1	-1	-26	1	1	/
C[C@@H](O)C#Cc1ccc2c(c1)O[C@H](CN(C)Cc1ccc(-c3ccccc3)cc1)[C@@H](C)CN([C@@H](C)CO)S2(=O)=O	-1	/	/	0	/	/
O=C(O)COn1c(-c2ccc(Cl)cc2)nc2ccc(Cl)cc21	/	-4	-33	10*	-3	2
O=[N+]([O-])c1ccc(N2CCN(S(=O)(=O)c3ccccc3[N+](=O)[O-])CC2)cc1N1CCc2ccccc2C1	-2	-2	-9	2	-15	/
COc1ccc(C(=O)c2sc3nc(-c4ccccc4)ccc3c2N)cc1	/	0	-15	/	-44	1
O=S(=O)(O)CCS	0	-2	-14	0	-1	5
Cc1ccc(N)c(C)c1	0	-2	-12	1	12	-5
COc1ccc(NC(=O)CSc2ccc(F)cc2)c([N+](=O)[O-])c1	/	/	/	/	65*	/
C=C1c2cccc(O)c2C(O)=C2C(=O)[C@]3(O)C(O)=C(C(N)=O)C(=O)[C@@H](N(C)C)[C@@H]3[C@@H](O)[C@H]12	-1	4	4	0	7	/
CCC(C)(C)NC(=O)C(c1ccccc1Cl)N(C(=O)CCC(=O)Nc1cc(C)on1)C1CC1 (stereo unspecified)	1	-3	-12	0	49*	3
Cc1ccc(C(=O)OCC(=O)c2cc(C)n(CC3CCCO3)c2C)cc1 (stereo unspecified)	/	-4	-29	16*	6	12
SMILES	Mtb BioA inh	FadD28 binding	PrP UTR inh	TcdB GH inh	PriA SSB inh	Mtb hypoxia rep
CCCCn1c(-c2ccccc2C)nc2cc3[nH]c(=O)c(C(C)C)nc3cc21	4	-4	-11	11*	-30	2
COC1C(OC(=O)c2ccc(C)[nH]2)C(O)C(Oc2ccc3c(O)c(NC(=O)c4ccc(O)c(CC=C(C)C)c4)c(=O)oc3c2Cl)OC1(C)C (stereo unspecified)	4	20*	-4	1	18	/
COc1ccc(CN(Cc2ccc(C(=O)O)cc2)C(=S)Nc2ccccc2C)cc1OC	-1	-1	-25	1	1	3
CC(C)NC(=O)C1(C)Cc2c(-c3ccc(C(N)=O)cc3)ccnc2O1 (stereo unspecified)	10	1	/	1	/	/
CN(C)CCN(C(=O)c1ccc2ccccc2c1)c1nc2cc3c(cc2s1)OCO3	-2	0	/	2	/	/
CC1=C(C(=O)Nc2cccnc2)C(c2ccncc2)n2nnnc2N1 (stereo unspecified)	0	-5	-33	/	-24	5
COc1ccc(NC(=O)Nc2ccc3c(c2)C(=O)N([C@H](C)CO)C[C@H](C)[C@@H](CN(C)C(=O)Nc2ccc(C(F)(F)F)cc2)O3)cc1	-1	1	-22	-1	6	/
CCCCNC(=S)N(C)N=C1CCC(c2ccccc2)CC1 (stereo unspecified)	/	-5	-25	0	1	4
c1ccc(-c2n[nH]c(-c3ccccn3)n2)cc1	-3	-2	-26	/	42*	/
S=C(Nc1ccc(Cl)cc1Cl)Nn1cnnc1	-1	-3	-10	0	-1	4
Cc1cc2cc(CNS(=O)(=O)N(C)C)ccc2[nH]1	0	-1	-12	1	46*!	5
C=CCNc1n[nH]c(=S)s1	-1	1	/	15*	/	/
CCc1cc(=O)oc2cc(C)cc(OCC(=O)NCc3ccccn3)c12	1	-4	1	1	-11	10
N#Cc1c(C#N)c(-c2ccccc2)n(-c2ccc(C(=O)O)cc2)c1N	1	12*	-10	/	10	/
C[C@H]1CN([C@@H](C)CO)C(=O)c2c(c3ccccc3n2C)-c2ccccc2CO[C@H]1CN(C)S(=O)(=O)c1ccccc1	0	/	/	-3	/	/
CC(=O)N1CCN(c2nnc(-c3ccc(C)cc3)c3ccccc23)CC1	/	-4	25	1	-3	15
COc1ccc(CNc2nc3nc(C)c(Cl)c(=O)n3[nH]2)cc1	-1	-2	-12	-1	-8	23*
CCN(CC)CCN(C(=O)c1cc2ccccc2cc1OC)c1nc2ccc(F)cc2s1	-1	-1	-7	1	47*!	-16
CCOC(=O)COc1c(Cl)cc(/C=C2\N=C(C)OC2=O)cc1OC	0	0	-32	0	-4	15
O=c1[nH]c(CSc2nnc(Cc3ccccc3)o2)nc2ccccc12	-1	-1	-5	19*	-17	-2
O=C1CS(=O)(=O)N(Cc2ccc(F)cc2)c2ccccc21	-2	-1	-4	1	-5	-8
Cc1ccc(NS(=O)(=O)c2ccc(NN=Cc3ccccc3OCC(=O)O)c([N+](=O)[O-])c2)c(C)c1	/	/	/	/	/	18
CCCN1CCCc2cc(CCNS(=O)(=O)c3ccc(Cl)cc3)ccc21	/	/	/	/	62*	/
FC(F)(F)c1ccc2c(c1)N(CCCN1CCN(CCCl)CC1)c1ccccc1S2	/	-6	-16	/	7	/
Cc1cc(C)c2nc(N(CCCN(C)C)C(=O)c3ccc(S(=O)(=O)N4CCCCCC4)cc3)sc2c1	-1	-5	-6	-1	36*!	/
SMILES	Mtb BioA inh	FadD28 binding	PrP UTR inh	TcdB GH inh	PriA SSB inh	Mtb hypoxia rep
CCN(Cc1ccccc1)S(=O)(=O)c1ccc(C(=O)N(CCCN(C)C)c2nc3cc4c(cc3s2)OCCO4)cc1	0	-6	-21	1	47*	15
CCOC(=O)c1cc([N+](=O)[O-])sc1NC(=O)CC	0	-4	-32	0	7	-2
Cc1ccc2sc(N(CCN(C)C)C(=O)c3ccc4ccccc4c3)nc2c1C	1	-1	-13	1	45*!	-9
O=C(Nc1ccc(Nc2ccc(-n3cccn3)nn2)cc1)c1ccco1	/	/	/	/	89*	/
CS(=O)(=O)c1ccc([C@@H](O)[C@@H](CO)NC(=O)C(Cl)Cl)cc1	-3	0	-7	2	29	/
O=C(Nc1nc(-c2ccccn2)cs1)c1ccccc1F	/	/	/	/	94*	/
CC(=O)N(c1ccccc1C)S(=O)(=O)c1ccc(Cl)cc1	/	-1	9	11*	-3	2
CSc1ccc(-c2nc3cnccn3c2Nc2ccc3c(c2)OCO3)cc1	61*	1	-1	/	12	9
Cc1ccc(C2CC(=O)Nc3c2ccc2ccccc32)cc1[N+](=O)[O-] (stereo unspecified)	0	0	-3	/	42*	/
CCC1=NNc2cccc3c(OC)ccc1c23	/	/	/	/	/	60*

Assay outcomes: PubChem, several laboratories
